Most compounds without a hit are left out; they make up all but 2.1% or so of the library.
CFTR F508del cor – correctors of CFTR F508del function in bronchial epithelial cells; CFBE cells, YFP halide quenching; stimulated with forskolin plus potentiator P3; % fluorescence drop versus neutral controls; activity (quench increase), % at 7.58 µM; hit rate 0.36% among 350,000; AID 720511;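 active = mean added fluorescence quench of at least 8% versus neutral control, with both replicates also reaching 8%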;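 also: cells transiently co-express mutant CFTR-F508del with the halide-sensitive YFP; corrector assay measuring rescue of mutant channel to the surface after 24 h compound exposure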
ERAP1 HTS inh – blocks human ERAP1 aminopeptidase activity; hit rate 0.15% among 340,000; Q9NZ08; recombinant ERAP1, Leu-AMC fluorescence, 60 min; inhibition, % at 10.7 µM;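 active = mean replicate inhibition of at least 30%, or all replicates individually reaching that 30% level; inactive = mean below 30% and not every replicate reaching it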;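 also: 0% = neutral control wells and 100% = L-leucinethiol positive control wells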
Target sequence (Q9NZ08 whole entry, looked up): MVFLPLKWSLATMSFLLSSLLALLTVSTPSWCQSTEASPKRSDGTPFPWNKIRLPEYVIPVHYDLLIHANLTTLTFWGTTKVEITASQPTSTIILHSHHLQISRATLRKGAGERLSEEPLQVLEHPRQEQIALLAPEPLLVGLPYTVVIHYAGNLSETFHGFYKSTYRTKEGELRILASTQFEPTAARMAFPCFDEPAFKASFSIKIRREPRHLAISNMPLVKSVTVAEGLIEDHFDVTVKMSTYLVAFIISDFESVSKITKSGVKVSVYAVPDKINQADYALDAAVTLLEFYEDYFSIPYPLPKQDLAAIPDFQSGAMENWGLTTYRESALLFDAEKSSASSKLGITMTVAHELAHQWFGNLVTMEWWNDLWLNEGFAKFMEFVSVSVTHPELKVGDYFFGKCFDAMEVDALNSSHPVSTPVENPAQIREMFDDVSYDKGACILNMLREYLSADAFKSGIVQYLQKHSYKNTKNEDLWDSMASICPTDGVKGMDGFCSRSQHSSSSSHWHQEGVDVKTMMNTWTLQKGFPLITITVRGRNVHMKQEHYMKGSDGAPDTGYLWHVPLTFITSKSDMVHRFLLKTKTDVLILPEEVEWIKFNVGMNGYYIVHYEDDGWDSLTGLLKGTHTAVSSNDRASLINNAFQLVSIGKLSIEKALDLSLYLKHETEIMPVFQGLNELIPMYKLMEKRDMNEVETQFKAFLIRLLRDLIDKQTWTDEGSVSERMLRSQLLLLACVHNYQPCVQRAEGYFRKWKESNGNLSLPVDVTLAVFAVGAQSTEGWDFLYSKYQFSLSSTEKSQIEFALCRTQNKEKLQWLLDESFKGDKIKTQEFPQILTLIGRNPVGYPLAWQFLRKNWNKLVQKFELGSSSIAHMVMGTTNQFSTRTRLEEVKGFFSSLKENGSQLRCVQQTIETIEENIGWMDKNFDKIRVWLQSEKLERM
PvdQ inh – blocks Pseudomonas aeruginosa PvdQ acylase activity | AID 488965 | purified PvdQ acylase, fluorescence plate reader | hit rate 0.063% among 340,000 | inhibition, % at 10 µM; in the data active = inhibition above about 30%, passing the limit was not always enough;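 also: 0% = vehicle neutral wells and 100% = reference inhibitor wells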
rRNA inh HTS – inhibitors of bacterial rRNA selective over humanized ribosomes; E. coli WT GFP vs humanized-ribosome RFP mutants, fluorescence, 24 h; active compounds read low; DMSO median 0, no signal -100; GFP signal change (wild-type ribosome), % (concentration not given with the values); hit rate 1.6% among 350,000; AID 720706;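 active = significant combined selectivity score with lowered wild-type GFP, culture density cut under 30%, mutant RFP and density less affected; inactive = any of these conditions unmet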
ARNT TACC3 PPI – disrupts binding between human ARNT and TACC3; Q9Y6A5; AlphaScreen His-ARNT PAS-B/GST-TACC3 binding, luminescence; TACC3 fragment carries E629A point mutation; inhibition, % at 9.99 µM; hit rate 0.66% among 390,000;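 active = mean inhibition of replicates at least 50% and at least half of replicates each reaching 50%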;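 also: 0% = complete ARNT plus TACC3 wells and 100% = ARNT alone without TACC3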
* = called active by the depositor; i = inactive; x = not tested or not shown.

SMILES	CFTR F508del cor	ERAP1 HTS inh	PvdQ inh	rRNA inh HTS	ARNT TACC3 PPI
C[C@H]1CN([C@@H](C)CO)C(=O)c2cc(NC(=O)Nc3cccc4ccccc34)ccc2O[C@H]1CN(C)Cc1ccncc1	-0.3	1.7	x	-0.9	2.0
O=C(O)CSc1cccc[n+]1[O-]	x	x	0.0	x	-5.0
COC(=O)c1cc(/C=C/c2ccccc2)on1	x	x	54.1*	x	x
COC(=O)C1=CN(c2ccc3c(c2)OCO3)C(N)=C(C#N)C1c1cccc(F)c1 (stereo not given)	11.2*	-0.9	x	-9.4	x
Oc1ccccc1C=NNC(=S)NN=Cc1ccccc1O	6.0	4.5	0.6	-45.0	60.7*
Clc1ccc(C2=NCCn3nc4ccccc4c32)cc1	1.1	0.3	7.1	-13.2	7.7
CC1=C(C(=O)OC2CCCCCCC2)C(c2cccc(O)c2)NC(=O)N1 (stereo not given)	-1.0	3.4	-14.7	-33.4*	5.6
NC(=S)NN=Cc1nccc2c(C(F)(F)C(F)(F)C(F)(F)F)cccc12	1.2	-2.4	x	-3.5	x
NC(=O)c1nnsc1Sc1c(C(N)=O)nnn1-c1cccc(N)c1	-1.5	8.1	-11.0	-27.1*	-0.1
Cc1[nH]c2ccccc2c1C(C[N+](=O)[O-])c1cccc(O)c1 (stereo not given)	-1.2	0.6	-8.7	-32.5*	10.2
CC(=O)c1cccc(NC(=O)CCCNC(=O)c2ccc(Cl)cc2)c1	2.1	-4.0	-9.8	2.7	-1.6
O=C(O)c1cc2ccccc2cn1	-8.9	0.7	8.5	-7.7	76.6*
O=C(Nc1ccccc1)N[C@H]1CC[C@H](CCNS(=O)(=O)c2cccc(F)c2)O[C@H]1CO	-1.7	-0.1	x	-2.1	-15.2
C[C@H]1CN([C@@H](C)CO)C(=O)c2cc(NC(=O)Nc3cccc4ccccc34)ccc2O[C@H]1CN(C)C(=O)Nc1cccc2ccccc12	-2.4	-0.3	x	-1.3	19.9
CCC(=O)NC(=S)Nc1ccc(N2CCOCC2)cc1	-1.4	14.5	-5.5	8.4	-1.5
O=C(NCc1ccccc1)C(c1ccccc1)N(Cc1ccccc1)C(=O)Cc1ccccc1 (stereo not given)	-6.6	-0.5	x	x	0.9
CCCNC(=O)Nc1ccc2c(c1)C(=O)N(C)C[C@@H](OC)[C@H](C)CN(Cc1cccnc1)[C@H](C)CO2	-1.7	2.4	x	-0.7	6.1
COc1cc(-c2noc(C)c2C#CCO)cc(OC)c1OC	-1.3	0.8	7.4	-8.9	24.8
O=C(CSC1=NNC(c2ccccn2)S1)Nc1ccc(C(F)(F)F)cc1 (stereo not given)	7.2	6.0	-7.1	-7.6	76.1*
COc1ccc(S(=O)(=O)Nc2cccc3c2O[C@@H](CN(C)Cc2ccc(C(F)(F)F)cc2)[C@H](C)CN([C@@H](C)CO)C3=O)cc1	0.9	1.6	x	-2.5	-7.6
Cc1ccc(Cl)cc1N1CCN(S(=O)(=O)c2ccc3[nH]c(=O)c(=O)[nH]c3c2)CC1	0.7	2.1	19.4	-29.3*	-2.6
C[C@@H]1CN([C@H](C)CO)C(=O)Cc2cc(NC(=O)Nc3cccc4ccccc34)ccc2O[C@@H]1CN(C)S(=O)(=O)c1cn(C)cn1	1.5	-0.9	x	-2.0	x
Cc1cc(NC(=O)CN2CCN(c3ncccn3)CC2)no1	-1.3	-1.2	1.8	15.9	-5.5
CCc1nnc(NC(=O)CSc2nnc(-c3ccccc3O)o2)s1	-0.1	8.7	8.3	-26.5*	44.4
Cn1c(N)c(C(=O)COC(=O)CSc2ccc3ccccc3c2)c(=O)n(C)c1=O	-1.4	-0.3	3.4	-20.2	x
SMILES	CFTR F508del cor	ERAP1 HTS inh	PvdQ inh	rRNA inh HTS	ARNT TACC3 PPI
CC1(c2cccc(Br)c2)NC(=O)N(CC(=O)Nc2ccc3c(c2)OCO3)C1=O (stereo not given)	-3.7	2.6	-7.9	-22.0*	-0.3
CC(=O)N1CC2(C1)[C@@H](c1ccc(-c3cccc(F)c3)cc1)[C@@H](CO)N2CC1CC1	-0.3	1.7	x	-2.7	x
FC(F)(F)Oc1ccc(NC(=S)Nc2ccccc2N2CCOCC2)cc1	-1.2	2.0	-7.1	-50.6*	0.3
O=C(C[C@H]1CC[C@H]2[C@@H](COC[C@H](O)CN2C(=O)Nc2cc(Cl)cc(Cl)c2)O1)N1CCOCC1	-1.3	x	x	i	24.7
O=C(C[C@H]1CC[C@H]2[C@@H](COC[C@@H](O)CN2CCc2ccccc2)O1)NCCCN1CCOCC1	-4.2	0.9	x	1.9	-2.1
Cn1c(SCc2cccc(F)c2)nnc1-c1ccccn1	x	x	10.5	x	11.8
O=C(NCc1ccccc1)[C@H]1N[C@H]2c3cccc(=O)n3C[C@H]2[C@@H]1CO	x	-1.6	x	-0.8	-2.2
COc1ccc(S(=O)(=O)Nc2ccc3c(c2)C(=O)N([C@H](C)CO)C[C@@H](C)[C@H](CN(C)C(=O)C2CCCCC2)OCCCC[C@@H](C)O3)cc1	-1.7	2.0	x	-4.6	13.7
CCNC(=O)C[C@H]1CC[C@@H]2[C@H](COC[C@H](O)CN2C(=O)CC)O1	-2.5	1.7	x	-0.4	-11.3
O=C(NC[C@H]1[C@H](c2ccccc2)[C@H](CO)N1CC1CCCC1)c1ccccc1	2.8	1.1	x	3.1	0.4
C=CCc1ccc(OCCCCN2CC(C)CC(C)C2)c(OC)c1 (stereo not given)	3.7	-2.6	-3.2	-22.1*	1.9
Cc1cc2c(cc(C(=O)OC(C)C(=O)NCc3ccc(F)cc3)n2C)o1 (stereo not given)	28.9*	1.9	2.8	0.7	5.1
COC(=O)[C@]12CCCCC=C1N(Cc1ccccc1)C(=O)[C@H](CC(=O)NCc1ccc(OC)c(OC)c1)C2	0.4	x	x	-20.5*	x
Cc1ccc(-c2n[nH]c(=S)n2/N=C/c2cccs2)cc1	0.7	2.2	-2.6	-33.2*	-2.4
CC1(c2ccc(OCC#N)cc2)C=C(c2ccc(OCC#N)cc2)n2nc(C(F)(F)F)nc2N1 (stereo not given)	3.8	15.0	3.1	-26.8*	-4.0
O=C(NCc1ccc(Cl)cc1)c1n[nH]c([N+](=O)[O-])c1Cl	-5.2	3.3	-9.4	-14.8*	-36.0
O=C(Cc1cccc2ccccc12)Nc1ccccc1	0.4	-0.9	2.5	4.0	-5.0
COc1cccc(-c2nc3ccccc3c(=O)o2)c1	x	x	-1.3	x	-5.4
CCn1c(C)nc2cc(C(=O)N/N=C/c3ccc(OC)c(O)c3)ccc21	x	4.3	-9.0	-23.1*	-11.4
Cn1c(=O)c2nc(-c3ccccc3)c(-c3ccccc3)nc2n(C)c1=O	-4.1	6.1	-8.9	-20.4*	1.9
Cc1ccc(S(=O)(=O)N2CCN(S(=O)(=O)N(C)C)CC2)cc1	x	x	14.9	x	19.5
Cc1ccccc1NS(=O)(=O)c1cccc2nonc12	-0.8	3.7	-11.0	3.4	-2.1
COCC(=O)N(C)C[C@@H]1Oc2cc(-c3ccc(C)cc3)ccc2S(=O)(=O)N([C@@H](C)CO)C[C@@H]1C	0.1	-0.5	x	-5.0	-0.1
CC1c2[nH]c3ccccc3c2CCN1S(C)(=O)=O (stereo not given)	x	x	-21.4	x	-3.5
C/C(CC(=O)Nc1ccc(N(C)C)cc1)=N\NC(=O)c1ccccn1	x	x	-11.1	x	51.7*
C[C@@H]1CN([C@H](C)CO)C(=O)c2cc(NS(=O)(=O)c3ccc(Cl)cc3)ccc2O[C@@H]1CN(C)S(=O)(=O)c1cccs1	1.2	-1.4	x	-10.4	-2.7
